Data on 8 compounds can be found in PubChem BioAssay (NCI).

A short description of the assay: NCI Yeast Anticancer Drug Screen. Data for the rad52 strain (AID 147).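 Further: 0% = growth of vehicle-treated control cultures.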 As to conditions: S. cerevisiae rad52 mutant growth inhibition, stronger effect = higher value. Here is the method: Growth inhibition of yeast strains with defined genetic alterations is measured as a screen for potential anti-cancer activity. Selected strains with alterations in DNA damage repair or cell cycle control were exposed to compounds and growth inhibition was measured relative to vehicle treated controls. The strain used in this assay is rad52

The structures appear in SMILES notation. The panel holds about 79,000 compounds, 15% with a hit somewhere; the sample as a whole holds those more often. Unmarked numbers belong to inactive results. Activity calls are given as the source filed them. No stated cut-off is given here; in the data, active means growth inhibition above about 70%; inactive means the rest.

Regarding `Cc1cc(C)nc(NS(=O)(=O)c2ccc(Nc3c4ccccc4nc4c(C(=O)NCCO)cccc34)cc2)n1`, the growth inhibition runs as follows: (at 1.2 µM) -2%; (at 3.7 µM) -1%; (at 11.0 µM) 2%; (at 33.0 µM) 21%; (at 100.0 µM) 59%.

As to `CC1=C(SCc2ccccc2)C(=O)c2ccccc2C1=O`, the growth inhibition runs as follows: (at 1.2 µM) -28%; (at 3.7 µM) -24%; (at 11.0 µM) 4%; (at 33.0 µM) 81% (active); (at 100.0 µM) 90% (active).

In the case of `Oc1cccc2cc(Cl)cnc12`, the growth inhibition reads like this: (at 1.2 µM) -5%; (at 3.7 µM) 5%; (at 11.0 µM) 49%; (at 33.0 µM) 96% (active); (at 100.0 µM) 97% (active).

Consider `O=c1[nH]c2ccc(Cl)cc2o1`, for which the growth inhibition (at 1.2 µM) is -14%; the growth inhibition (at 3.7 µM) is -10%; the growth inhibition (at 11.0 µM) was -11%; the growth inhibition (at 33.0 µM) was -13%; the growth inhibition (at 100.0 µM) was -1%.

Consider `O=[N+]([O-])c1cc(F)c(F)cc1Sc1cc(F)c(F)cc1[N+](=O)[O-]`, for which the growth inhibition is, setting by setting: (at 1.2 µM) 6%; (at 3.7 µM) 37%; (at 11.0 µM) 92% (active); (at 33.0 µM) 98% (active); (at 100.0 µM) 97% (active).

For the compound `OC1(c2ccccc2)CCCc2ccc(Cl)cc21` (stereo not given), the growth inhibition is, setting by setting: (at 1.2 µM) 1%; (at 3.7 µM) 2%; (at 11.0 µM) 0%; (at 33.0 µM) 42%; (at 100.0 µM) 99% (active).

Consider `CC(=O)OCC1OC2OC(=O)NC2C(OC(C)=O)C1OC(C)=O` (stereo not given), for which the growth inhibition was -3% (at 1.2 µM); -1% (at 3.7 µM); 0% (at 11.0 µM); 1% (at 33.0 µM); -3% (at 100.0 µM).

`Cc1ccc(NC(=O)/C(CC2N=c3c(ccc4c(O)c5ccccc5c(O)c34)=NC2O)=N/NC(C)(C)C)cc1` (stereo not given): the growth inhibition reads like this: (at 1.2 µM) 7%; (at 3.7 µM) 9%; (at 11.0 µM) 33%; (at 33.0 µM) 49%; (at 100.0 µM) 61%.
